This is part of a sample that, as a whole, favours compounds with a hit. Of some 83,000 tested, about 20% had one in any assay.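 In brief: 96-well plates, 48 h treatment, single concentration, percent growth endpoint.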 Calls of active or inactive are those of the source. How the source made its calls: active means growth percent below 10; inactive means the rest.
Legend:
Assay in all cases: NCI-60 one-dose screen, 48 h (100 = growth as untreated, 0 = no growth, -100 = all killed)
Settings in all cases: 10 µM unless noted
NCI-H23 lung = test system: NCI-H23 lung
NCI-H226 lung = test system: NCI-H226 lung
NCI-H322M lung = test system: NCI-H322M lung
HOP-62 NSCLC = test system: HOP-62 NSCLC
NCI-H460 lung = test system: NCI-H460 lung
HOP-92 NSCLC = test system: HOP-92 NSCLC
NCI-H522 lung = test system: NCI-H522 lung
A549/ATCC NSCLC = test system: A549/ATCC NSCLC
786-0 renal = test system: 786-0 renal
COLO 205 colon = test system: COLO 205 colon
DU-145 prostate = test system: DU-145 prostate
K-562 leukemia = test system: K-562 leukemia
MALME-3M melanoma = test system: MALME-3M melanoma
MDA-MB-231 breast = test system: MDA-MB-231 breast
RXF 393 renal = test system: RXF 393 renal
SF-268 CNS = test system: SF-268 CNS
SF-295 CNS = test system: SF-295 CNS
SF-539 CNS = test system: SF-539 CNS
UACC-257 melanoma = test system: UACC-257 melanoma
M14 melanoma = test system: M14 melanoma

Measured: growth

COc1ccc(-n2c(/C=C/c3ccc(O)c(OC)c3)cc(/C=C/c3ccc(O)c(OC)c3)nc2=O)cc1
inactive: NCI-H23 lung 42.5% | NCI-H226 lung 70.7% | NCI-H322M lung 83.6% | HOP-62 NSCLC 63.4% | NCI-H460 lung 78% | HOP-92 NSCLC 79.8% | NCI-H522 lung 29.3% | A549/ATCC NSCLC 79.1% | 786-0 renal 82.8% | COLO 205 colon 56.8% | DU-145 prostate 68.9% | K-562 leukemia 11.8% | MALME-3M melanoma 85% | MDA-MB-231 breast 43.8% | RXF 393 renal 45.4% | SF-268 CNS 41.4% | SF-295 CNS 82.3% | SF-539 CNS 39% | UACC-257 melanoma 82.2% | M14 melanoma 40.4%

C=C(C)[C@@H]1CC[C@]2(C(=O)OC)CC[C@]3(C)[C@H](CC[C@@H]4[C@@](C)(CC/C(N)=N/O)[C@H](C(=C)C)CC[C@]43C)[C@@H]12
inactive: NCI-H23 lung 107% | NCI-H226 lung 97.2% | NCI-H322M lung 105% | HOP-62 NSCLC 103% | NCI-H460 lung 99.5% | HOP-92 NSCLC 102% | NCI-H522 lung 95.4% | A549/ATCC NSCLC 91.8% | 786-0 renal 94.7% | COLO 205 colon 107% | DU-145 prostate 104% | K-562 leukemia 86.3% | MALME-3M melanoma 98.2% | MDA-MB-231 breast 104% | RXF 393 renal 112% | SF-268 CNS 96.6% | SF-295 CNS 96.4% | SF-539 CNS 97.5% | UACC-257 melanoma 103% | M14 melanoma 99.1%

O=C(NCN1C(=O)c2cccc3cccc(c23)C1=O)N1CCC(Cc2ccccc2)CC1
inactive: NCI-H23 lung 93.9% | NCI-H226 lung 96.7% | NCI-H322M lung 105% | HOP-62 NSCLC 94% | NCI-H460 lung 103% | HOP-92 NSCLC 70% | NCI-H522 lung 77.9% | A549/ATCC NSCLC 89.8% | 786-0 renal 102% | COLO 205 colon 97.5% | DU-145 prostate 106% | K-562 leukemia 90.2% | MALME-3M melanoma 96.6% | MDA-MB-231 breast 98.2% | RXF 393 renal 107% | SF-268 CNS 100% | SF-295 CNS 96.8% | SF-539 CNS 102% | UACC-257 melanoma 103% | M14 melanoma 92.5%

C=C(C)[C@@H]1CC[C@]2(C)[C@H](CC=C3[C@@H]4CC(C)(C)CC[C@]4(C=O)CC[C@]32C)[C@@]1(C)CCCN
active: COLO 205 colon -62.3% | K-562 leukemia 1.54%
inactive: NCI-H23 lung 86.4% | NCI-H226 lung 85.5% | NCI-H322M lung 86.5% | HOP-62 NSCLC 88.9% | NCI-H460 lung 86.3% | HOP-92 NSCLC 62% | NCI-H522 lung 91.8% | A549/ATCC NSCLC 77.6% | 786-0 renal 90.4% | DU-145 prostate 93.3% | MALME-3M melanoma 68.8% | MDA-MB-231 breast 75.2% | RXF 393 renal 67.1% | SF-268 CNS 83.2% | SF-295 CNS 93.2% | SF-539 CNS 89.3% | UACC-257 melanoma 81% | M14 melanoma 63.9%

Cc1cc(Cl)nc(N(CCNc2ccnc3cc(Cl)ccc23)Cc2ccco2)n1
inactive: NCI-H23 lung 45.6% | NCI-H226 lung 70.3% | NCI-H322M lung 70.6% | HOP-62 NSCLC 25.6% | NCI-H460 lung 31.7% | HOP-92 NSCLC 57% | NCI-H522 lung 53.2% | A549/ATCC NSCLC 60.6% | COLO 205 colon 50.9% | DU-145 prostate 52.2% | K-562 leukemia 16.2% | MALME-3M melanoma 81.3% | MDA-MB-231 breast 19.3% | SF-268 CNS 66.7% | SF-295 CNS 59.4% | UACC-257 melanoma 115% | M14 melanoma 55.3%
active: 786-0 renal -9.46% | RXF 393 renal -15.7% | SF-539 CNS -41.6%

C#CCn1c2c(c3ccccc31)C[C@]1(C)[C@H]3CC[C@@H]4[C@@H]5C(=CCC[C@H]5C(=C)C)CC[C@@]4(C)[C@]3(C)CC[C@H]1C2(C)C
inactive: NCI-H23 lung 106% | NCI-H226 lung 102% | NCI-H322M lung 103% | HOP-62 NSCLC 97.1% | NCI-H460 lung 99.8% | HOP-92 NSCLC 124% | NCI-H522 lung 96.5% | A549/ATCC NSCLC 102% | 786-0 renal 106% | COLO 205 colon 104% | DU-145 prostate 108% | K-562 leukemia 91.9% | MALME-3M melanoma 110% | MDA-MB-231 breast 101% | RXF 393 renal 128% | SF-268 CNS 97.8% | SF-295 CNS 107% | SF-539 CNS 97.1% | UACC-257 melanoma 108% | M14 melanoma 100%

COc1cnc2c(c1)C(=O)c1c-2n(CCCNCCN2CCOCC2)c(=O)c2cc([N+](=O)[O-])ccc12
active: NCI-H23 lung -21.7% | NCI-H226 lung -52.7% | NCI-H322M lung 6.04% | HOP-62 NSCLC -0.313% | NCI-H460 lung -55.2% | HOP-92 NSCLC -4.05% | NCI-H522 lung -19.9% | A549/ATCC NSCLC -72.1% | 786-0 renal -53.6% | COLO 205 colon -2.78% | DU-145 prostate 2.63% | K-562 leukemia 0.36% | MALME-3M melanoma -11.7% | MDA-MB-231 breast 2.48% | RXF 393 renal -32.3% | SF-295 CNS 1.52% | SF-539 CNS -1.79% | UACC-257 melanoma 5.34% | M14 melanoma 6.27%
inactive: SF-268 CNS 12.3%

From PubChem BioAssay (NCI)
